# Measurements published in the supplement of paper PMC6555819.
# Tests used:
# Experiment in all cases: PBM binding z-score (relative to random genomic background probes); higher = stronger binding; sequences stand for … in GC…GCGATTGACAGCGTAGAATGAAGG
# [1] = test system: FXR:RXRa (NR concentration 270 nM, RXRa partner concentration 90 nM)
# How it was run: (§1)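 Binding z-scores were set against random background probes. The data came from custom Agilent 4×180K protein-binding microarrays carrying double-stranded probes with 34-nt variable regions, incubated 1 h with ligand-free nuclear receptor dimers. Partner-specific antibodies detected binding, and scanned fluorescence was regression-normalized.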
# [2] = test system: LXRa:RXRa (NR concentration 270 nM, RXRa partner concentration 90 nM)
# How it was run: as §1
# [3] = test system: LXRa homodimer (NR concentration 270 nM)
# How it was run: as §1
# [4] = test system: LXRb:RXRa (NR concentration 270 nM, RXRa partner concentration 90 nM)
# How it was run: as §1
# [5] = test system: LXRb homodimer (NR concentration 270 nM)
# How it was run: as §1
# [6] = test system: PPARa:RXRa (NR concentration 270 nM, RXRa partner concentration 90 nM)
# How it was run: as §1
# [7] = test system: PPARg:RXRa (NR concentration 180 nM, RXRa partner concentration 90 nM)
# How it was run: as §1
# [8] = test system: PPARg:RXRa 270nM:90nM, anti-RXR (NR concentration 270 nM, RXRa partner concentration 90 nM)
# How it was run: as §1
# [9] = test system: PPARg:RXRa 30nM:10nM, anti-RXR (NR concentration 30 nM, RXRa partner concentration 10 nM)
# How it was run: as §1
# [10] = test system: PPARg:RXRa 90nM:30nM, anti-RXR (NR concentration 90 nM, RXRa partner concentration 30 nM)
# How it was run: as §1
# [11] = test system: PPARg:RXRa DBDmut IVT, anti-RXR (DBD mutation: RXRa K156A/R161A, NR concentration 270 nM, RXRa partner concentration 90 nM)
# How it was run: as §1
# [12] = test system: PPARg:RXRa IVT, anti-PPARg (NR concentration 270 nM, RXRa partner concentration 90 nM)
# How it was run: as §1
# [13] = test system: PPARg DBDmut:RXRa IVT, anti-PPARg (DBD mutation: PPARg1 K132A/R137A, NR concentration 270 nM, RXRa partner concentration 90 nM)
# How it was run: as §1
# [14] = test system: PPARg DBDmut IVT, anti-PPARg (DBD mutation: PPARg1 K132A/R137A, NR concentration 270 nM)
# How it was run: as §1
# [15] = test system: PPARg homodimer (NR concentration 180 nM)
# How it was run: as §1
# [16] = test system: PXR:RXRa (NR concentration 270 nM, RXRa partner concentration 90 nM)
# How it was run: as §1
# [17] = test system: PXR homodimer (NR concentration 270 nM)
# How it was run: as §1
# [18] = test system: RARa:RXR (NR concentration 270 nM, RXRa partner concentration 90 nM)
# How it was run: as §1
# [19] = test system: RARa homodimer (NR concentration 270 nM)
# How it was run: as §1
# [20] = test system: RARb:RXRa (NR concentration 270 nM, RXRa partner concentration 90 nM)
# How it was run: as §1
Sequence,PBM binding z-score [1],PBM binding z-score [2],PBM binding z-score [3],PBM binding z-score [4],PBM binding z-score [5],PBM binding z-score [6],PBM binding z-score [7],PBM binding z-score [8],PBM binding z-score [9],PBM binding z-score [10],PBM binding z-score [11],PBM binding z-score [12],PBM binding z-score [13],PBM binding z-score [14],PBM binding z-score [15],PBM binding z-score [16],PBM binding z-score [17],PBM binding z-score [18],PBM binding z-score [19],PBM binding z-score [20]
GCATATAGGTAATACAAGGTGAAAGACCGATTGT,1.32,2.31,0.0608,0.571,-0.236,1.46,1.65,1.57,0.368,0.978,3.84,3.44,0.445,0.718,0.0891,0.523,-0.102,1.49,0.624,0.568
ACATACGGGTCAACGAGGTTATAGCACGCGTATA,5.59,4.74,0.827,3.97,0.73,5.39,5.65,4.94,1.99,3.86,3.32,4.26,2.04,0.961,2.67,5.01,2.89,5.03,1.03,3.99
CCCACTGGGGCAGAAAGGTTACCATACCATCCGG,0.135,0.483,-0.148,0.675,-0.892,2.12,2.04,2.59,0.549,2.22,2.2,3.8,-0.946,-0.994,1.02,0.703,-0.212,1.59,-0.0999,1.86
CGACCAAGGTCAGAGAGGTCAGTGAATGCCGAGT,6,4.97,2.61,4.23,-0.0164,4.64,3.68,4.21,1.11,2.69,2.95,3.5,0.125,-0.614,5.33,6.21,12.7,5.78,2.47,5.18
CGAACTAGGTCAAAACAGGACAGTGAAGGATGAT,3.26,3.07,0.154,1.86,0.313,4.54,6.73,5.86,3.32,5.36,7.83,8.1,3.19,2.56,2.39,2.05,-0.00978,2.02,0.444,3.33
CGAACTAGGTCATTGACCGGACAGTGAATAGTAA,5.26,4.95,2.4,3.37,0.0098,4.46,7.14,6.07,3.06,5.48,8.08,8.12,0.655,0.319,0.696,1.2,-0.102,1.93,0.169,3.61
CCTACTGGGCCAGCAGGTCATTGATATCAACGTT,0.852,0.958,0.496,1.21,-0.78,2.51,2.26,2.84,1.09,2.63,3.7,4.16,-0.155,-0.528,1.02,1.46,-0.0906,1.8,-0.335,1.88
TCTTGTAGATCAGCAGGTTAAGCAAGCTGGCCAA,0.0214,0.292,-0.676,0.24,-0.51,0.793,-0.47,1.26,2.15,1.62,1.37,0.191,-0.396,0.0188,-0.763,0.022,-0.446,0.058,-1.03,0.0308
TCTCGGAGGACAAGAAGGTCAGAGCTTTCCAGAG,1.04,1.14,0.138,0.982,-0.842,1.9,0.179,1.35,2.52,1.71,1.27,0.839,-0.347,-1,0.686,1.71,1.64,1.69,0.0458,3.07
TCTATTAGTTGAAGGGCAATCGACGAGTCCGTTT,0.797,0.889,0.341,0.908,0.176,0.795,0.0366,1.98,3.75,2.67,2.4,0.352,-0.193,-0.223,0.916,0.833,0.904,0.162,0.81,1.24
CAAACTAGGTCAAAGGTCACAGTCGAGCCAACCA,8.05,6.81,4.49,7.06,2.03,7.83,13.8,11.1,13.2,13.2,8.58,9.39,3.19,2.73,4.25,6.88,1.29,8.53,1.9,5.89
AATACAGGGTCATCGTAGGCCCGAGTACGCACAG,6.78,5.81,2.32,3.99,0.935,5.82,6.57,6.13,2.54,5.01,2.64,3.72,0.916,-0.158,1.25,3.92,0.581,4.7,0.922,4.23
CAAACTAGGTCTCCGGAAGGTCAAAGTCCGCATG,2.65,3.15,2.79,3.25,0.445,3.75,2.85,3.29,0.811,2.34,5.21,4.82,0.561,0.489,2.44,3.68,1.14,3.9,0.122,3.23
CCTACTGGGCCACGAAAGGTCATTGTTTCAGTGA,3.44,5.19,5.22,4.29,0.43,4.61,4.26,4.79,1.73,4.24,5.79,6.05,1.13,0.571,3.37,5.45,2.06,5.42,0.917,4.06
CGAACTAGGTCAAGAGGTCAAAGTCCGCTTCCCG,7.13,6.37,6.49,5.6,1.59,6.58,10.1,7.94,7.44,8.35,8.26,8.1,0.974,-0.335,5.23,6.23,3.31,7.7,2.18,5.48
